The text below walks through data of PubChem BioAssay AID1942 (Johns Hopkins Ion Channel Center, 2009).

In all, about 2,400 compounds went through this assay and about 580 (24%) were called active. These entries were drawn from the full list. A number with no mark means an inactive call.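 Rule for the calls: active = activity change at or above the mean plus 3 SD of buffer wells without dofetilide, per plate; inactive = the rest.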

The target in the assay is Potassium voltage-gated channel subfamily KQT member 2 (Rattus norvegicus) (UniProt O88943). The assay can be described thus: rat KCNQ2 channel activation by compounds alone, confirmation, counter-screen for hERG block protector project, cell-based, CHO, FluxOR thallium flux (AID 1942).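 Note: normalized value minus buffer-control mean plus three SD of buffer wells.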 The note with it: CHO-KCNQ2 cells, FluxOR thallium flux fluorescence; at 10 µM; active compounds read high.
Chain of Potassium voltage-gated channel subfamily KQT member 2 (Rattus norvegicus) (O88943 whole entry, looked up): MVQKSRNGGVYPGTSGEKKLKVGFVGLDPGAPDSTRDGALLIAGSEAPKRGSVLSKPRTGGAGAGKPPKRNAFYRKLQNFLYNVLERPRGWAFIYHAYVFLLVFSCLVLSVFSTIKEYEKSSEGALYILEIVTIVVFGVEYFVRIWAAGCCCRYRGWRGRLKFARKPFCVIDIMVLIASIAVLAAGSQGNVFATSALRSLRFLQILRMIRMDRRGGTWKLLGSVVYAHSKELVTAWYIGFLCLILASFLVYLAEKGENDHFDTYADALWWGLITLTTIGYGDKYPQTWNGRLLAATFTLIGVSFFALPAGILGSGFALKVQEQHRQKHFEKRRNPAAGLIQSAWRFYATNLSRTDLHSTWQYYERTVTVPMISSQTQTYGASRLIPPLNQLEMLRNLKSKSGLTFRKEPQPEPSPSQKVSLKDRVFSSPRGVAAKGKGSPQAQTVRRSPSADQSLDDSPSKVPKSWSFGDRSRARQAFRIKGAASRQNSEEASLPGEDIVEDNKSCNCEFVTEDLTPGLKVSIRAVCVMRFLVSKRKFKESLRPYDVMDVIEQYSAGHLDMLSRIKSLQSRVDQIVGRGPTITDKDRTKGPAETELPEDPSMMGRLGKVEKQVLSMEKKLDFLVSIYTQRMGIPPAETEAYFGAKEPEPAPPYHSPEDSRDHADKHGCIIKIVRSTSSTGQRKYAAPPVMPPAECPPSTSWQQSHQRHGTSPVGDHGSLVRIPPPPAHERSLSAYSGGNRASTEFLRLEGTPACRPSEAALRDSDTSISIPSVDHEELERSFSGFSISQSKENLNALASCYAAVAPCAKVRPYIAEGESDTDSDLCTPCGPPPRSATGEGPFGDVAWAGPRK
As to `Cc1ccc(NC(=O)CCC(=O)OCC(F)(F)C(F)F)cc1`, the activity change, less the hit threshold was -23%.
The same measure for `CCOC(=O)c1c(NS(C)(=O)=O)sc2c1CCC(C)C2` (stereo not given): 26.3% (active); for `Clc1cccc(OCCCN2CCCC2)c1Cl`: -9.5%; for `CCOC(=O)c1c(SCC(=O)Nc2nc(C)cs2)nc(=O)[nH]c1C`: -17.9%.
To `COc1ccc(NC(=O)CSCC(=O)Oc2c(OC)cccc2OC)cc1` belongs -22.1%; to `O=C(CSc1nnc(NC(=O)c2ccc(S(=O)(=O)N3CCOCC3)cc2)s1)Nc1ccccc1C(F)(F)F`, -15.6%.
As to `O=C(CNC(=S)NC(=O)c1ccc(Br)o1)c1ccccc1`, the activity change, less the hit threshold is -11.7%.
Take `Cc1ccc(C(C)C)cc1OCC(=O)Nc1ccc(N2CCCCC2)cc1`: the activity change, less the hit threshold is -13.5%.
To `COc1ccc(N2CCN(S(=O)(=O)c3ccc(Br)s3)CC2)cc1` belongs -14.9%.
For the molecule `O=C1CC(c2ccccc2)c2cccc(F)c21` (stereo not given), the activity change, less the hit threshold is -11.3%.
Consider `COCCn1c(SCC(=O)Nc2cc(C)cc(C)c2)nc2ccccc2c1=O`, for which the activity change, less the hit threshold is -17.4%.
The same measure for `Cc1ccc(-c2nc3ccc(Cl)cc3c(=O)n2O)cc1`: 104% (active); for `Cc1ccc(N=Cc2cc(Cl)cc(Cl)c2O)nc1`: 22.5% (active).
To `CCOc1cccc(C(=O)Nc2ccc3[nH]ncc3c2)c1` belongs -15.8%; to `CC[C@@H](C(=O)[C@@H](C)[C@@H](O)[C@H](C)CCc1ccc(C)c(O)c1C(=O)O)[C@H]1O[C@](CC)([C@H]2CC[C@](O)(CC)[C@H](C)O2)C[C@@H]1C`, 155% (active).
The same measure for `COc1ccc(C(=O)CC(=O)C(=O)Nc2ccccc2OC)cc1`: -10.2%; for `COc1ccc(C2CC(c3ccc(Cl)cc3Cl)Nc3nc(N)nn32)cc1OC` (stereo not given): -21.7%; for `COc1ccc(-c2ccc(/C=N/NC(=O)c3cccnc3)o2)c([N+](=O)[O-])c1`: -11.4%.
Regarding `CCc1cccc2c1NC(=O)C2(O)CC(=O)c1cccs1` (stereo not given), the activity change, less the hit threshold is -20.9%.
To `CCOC(=O)C1CCCN(C(=S)NC(=O)/C=C/c2ccc(F)cc2)C1` (stereo not given) belongs -20.7%; to `COC(=O)c1sccc1NC(=S)N1CCN(C)CC1`, -22.7%.
The same measure for `S=c1[nH]nc(-c2ccc(Cl)cc2)n1Cc1ccccc1`: -30.3%.
Turning to `C=CCN(CC=C)C(=S)NC(=O)c1ccc([N+](=O)[O-])cc1`, the activity change, less the hit threshold is 48.5% (active).
As to `COc1ccc(-c2nn(-c3ccccc3)cc2C(=O)Nc2cccc(C(=O)O)c2)cc1[N+](=O)[O-]`, the activity change, less the hit threshold was -18.7%.
To `O=C1C=C(c2ccccc2)OC(=O)C1C(=O)c1ccccc1` (stereo not given) belongs -12.8%.
To `CCC1(c2ccc(Cl)cc2)NC(=S)N(c2ccc(C)c(C)c2)N1` (stereo not given) belongs 101% (active); to `Cc1ccc(CN2CCN(/N=C/c3ccc(O)c(O)c3)CC2)cc1`, -3.7%.
To `COc1ccc(C)cc1NC(=O)C(=O)NNC(=O)c1ccco1` belongs 73.2% (active).
For the molecule `Cc1oc2ccc(OCc3ccc(Cl)cc3)cc2c1C(=O)O`, the activity change, less the hit threshold is -3.6%.
To `O=C(Cn1cncn1)c1ccccc1Br` belongs -24%.
For `N#Cc1ccc(-c2nc3ccc(Br)cc3c(=O)n2O)cc1`, the activity change, less the hit threshold was 17.3% (active).
The same measure for `O=C(COc1ccc(Br)cc1Br)NC(=S)N1CCCc2ccccc21`: -16.8%; for `CC(C)(C)NC(=O)C(=O)NNC(=O)COc1ccccc1`: -16.3%.
Take `O=c1oc2ccccc2c(NC2CCCCC2)c1NS(=O)(=O)c1ccc(Cl)cc1`: the activity change, less the hit threshold was -14.5%.
With `CCc1nc(C)ccc1OCC(=O)N1CCc2c([nH]c3ccccc23)C1c1ccccn1` (stereo not given), the activity change, less the hit threshold was -18.2%.
In the case of `O=C(COc1ccc(Cl)cc1)NNC(=O)C(=O)NC1CCCCC1`, the activity change, less the hit threshold is -11.2%.
On to `O=C1CN(C(=O)COc2ccccc2F)c2ccccc2N1`, for which the activity change, less the hit threshold was -18.7%.
The same measure for `CN1C(=O)NC(c2cccc([N+](=O)[O-])c2)C2=C1CC(C)(C)CC2=O` (stereo not given): -22.1%; for `O=c1c2cc(Br)ccc2nc(-c2ccc([N+](=O)[O-])cc2)n1O`: 43.1% (active).
To `COc1ccc(NC(=O)C2CCN(S(=O)(=O)c3cn(C)nc3C)CC2)cc1` belongs -13.2%; to `CC(C)(C)NC(=O)C(=O)NNC(=O)c1ccc(C(C)(C)C)cc1`, 27.1% (active).
The same measure for `Fc1ccccc1-c1n[nH]c(=S)n1C1CC1`: -17.8%.
Take `O=C(NC(=S)N1CCN(Cc2ccc3c(c2)OCO3)CC1)c1cccc(Br)c1`: the activity change, less the hit threshold is 46.4% (active).
Regarding `CCCCOC(=O)c1ccc(NC(=S)NC(=O)c2c(Br)c(C)nn2C)cc1`, the activity change, less the hit threshold is 10.4% (active).
The same measure for `O=C1C2CC=CCC2C(=O)N1c1ccc(Cc2ccncc2)cc1` (stereo not given): -5.4%; for `CC1CC(C)CN(CCCNC(=O)Cc2c(C(=O)O)[nH]c3ccccc23)C1` (stereo not given): -14.9%.
The same measure for `Cc1nc(SCC(=O)NCC2CCCO2)c2c3c(sc2n1)CCCC3` (stereo not given): 11.1% (active); for `COc1ccc(C(=O)NC(=S)N2CCC(C)CC2)cc1Br`: 51% (active).
To `O=C(NC(=S)N1CCCC1)c1ccc(Cl)cc1` belongs 4.3% (active); to `CC(C)c1nc2sc3c(=S)nc[nH]c3c2c2c1CCC2`, 14.2% (active).
In the case of `Oc1c(Br)cc(Br)cc1C=Nc1ccc2c(c1)OCCO2`, the activity change, less the hit threshold is -1.5%.
The same measure for `COc1ccc(C(=O)CC(=O)C(=O)Nc2ccc(C)c(Cl)c2)cc1`: -9%; for `COc1cccc(-c2nnc(Nc3nc4c(F)cccc4s3)o2)c1`: 13.2% (active).
To `CC1CCCC(C)N1S(=O)(=O)c1ccc(NC(=O)CCn2cnc3ccccc3c2=O)cc1` (stereo not given) belongs -11.1%; to `C/C(=C\C(=O)c1ccncc1)Nc1ccccc1O`, -11.7%; to `O=C(NC(=S)Nc1ccccc1)c1cncc(C#Cc2ccccc2)c1`, -13%.
The same measure for `CCOC(=O)C1=C(c2ccccc2)NC(=O)NC1c1ccc(O)c(Cl)c1` (stereo not given): 0.1% (active); for `Cc1c(C(=O)NNC(=O)c2ccncc2)oc2ccc(Br)cc12`: -16.1%; for `COc1ccc(-c2c(C)c3ccc(OCC(C)=O)cc3oc2=O)cc1`: -17.3%.
Turning to `COc1ccc(Cn2c(O)cc(=O)[nH]c2=O)cc1`, the activity change, less the hit threshold is -20.5%.
To `CC(C)C(=O)N(c1ccc(F)cc1)C1C=CS(=O)(=O)C1` (stereo not given) belongs -12.6%; to `CSc1ccccc1NC(=S)NCc1ccc(Cl)cc1`, -17.2%.
On to `Cc1ccc(NC(=S)NC(=O)c2sc3ccccc3c2Cl)c(C(=O)O)c1`, for which the activity change, less the hit threshold is 13.9% (active).
To `O=C(NC(=S)N(CC1CCC1)CC1CCCO1)c1cccc([N+](=O)[O-])c1` (stereo not given) belongs 39.6% (active).
The same measure for `NC(=O)Cn1nnc(-c2ccc(CN3CCCCC3)cc2)n1`: -14.8%; for `CCOC(=O)c1sc(NN=C(C(=O)OC)C(=O)OC)c(C(=O)OCC)c1C`: -9.1%.
The same measure for `CCc1ccc(C(=O)CSc2nc3ccccc3c(=O)[nH]2)cc1`: -15.1%.
Take `Cc1onc(-c2ccccc2)c1C(=O)NC(=S)Nc1sc2c(c1C#N)CCC(C)C2` (stereo not given): the activity change, less the hit threshold is -3.3%.
The same measure for `c1ccc(-c2ccc(-c3ccncn3)cc2)cc1`: -16.2%; for `CCN(C(=O)c1cc2c(=O)[nH]c3ccc(C)cc3c2s1)c1ccccc1F`: -7%.
As to `COc1ccc(NC(=O)C(=O)NNC(=O)COc2ccc(OC)cc2)cc1`, the activity change, less the hit threshold was -24.3%.
To `CCOC(=O)c1c(/N=C/C2=C(O)CCCC2=O)sc2c1CCCC2` belongs -20.8%.
To `COC(=O)c1ccc(-n2c(C)nc(=O)c(-c3ccccc3)c2C)cc1` belongs -13.8%.
The same measure for `CSc1nc2c(c(=O)[nH]1)C(c1ccc(Br)cc1)CC(=O)N2` (stereo not given): -18.9%; for `O=C(CNC(=O)c1ccccc1)NCc1ccc(Cl)cc1`: -10.7%.
For the molecule `O=C(CCNC(=O)C1CCN(S(=O)(=O)c2ccc(F)cc2)CC1)NCc1ccc(Cl)cc1`, the activity change, less the hit threshold was -18.1%.
Regarding `Cc1cc(Br)c(NC(=O)COC(=O)C2CC2C)c(Br)c1` (stereo not given), the activity change, less the hit threshold is 4.5% (active).
The same measure for `O=C(NC(=S)Nc1cccc([N+](=O)[O-])c1)c1ccco1`: -20.7%; for `S=c1nc(Cc2ccccc2)[nH]c2ccccc12`: 76.9% (active).
For the molecule `CC(/C=C1\SC(=S)N(c2ccc(C(=O)O)cc2)C1=O)=C\c1ccccc1`, the activity change, less the hit threshold was -20.4%.
The same measure for `O=C(NNC(=S)NC(=O)c1sc2ccccc2c1Cl)c1ccc(Cl)cc1`: 11.1% (active); for `Cc1ccc(NC(=S)NC(=O)c2cncc(Br)c2)cc1Cl`: -17.8%.
With `O=c1cc(O)c2ccccc2n1Cc1ccccc1Cl`, the activity change, less the hit threshold is -12.7%.
To `CC(C)(C)NC(=O)CN(C(=O)CS(=O)CC(=O)Nc1ccc(F)cc1)c1cccc(F)c1` (stereo not given) belongs -11.2%.
For the molecule `Cc1ccc(SCc2ccc(C(=O)N3CCCC3)cc2)cc1`, the activity change, less the hit threshold is -13.9%.
To `COc1ccccc1NC1=C(NC(C)=O)C(=O)c2ccccc2C1=O` belongs 14.4% (active); to `CCOC(=O)C1CCN(C(=O)COC(=O)c2nn(C)c(=O)c3ccccc23)CC1`, -21%; to `Cc1ccccc1C(=O)NNC(=O)c1cccc([N+](=O)[O-])c1`, -19.8%.
To `CS(=O)(=O)Nc1cccc(-c2cn3ccccc3n2)c1` belongs -6.5%; to `C/C(=N\Nc1nc2ccccc2s1)c1ccc(Br)s1`, -5.9%; to `CCN(CC)c1ccc(NC(=S)NC(=O)c2cccs2)cc1`, -9.5%.
To `Fc1ccc2nc(Nc3nc4c(F)cc(F)cc4s3)sc2c1` belongs -10.7%; to `O=C(/C=C/c1ccccc1)Nc1ccc(S(=O)(=O)N2CCOCC2)cc1`, -12.6%.
As to `COc1ccc(/C=C/c2cc(=O)c3cc(Cl)ccc3o2)cc1`, the activity change, less the hit threshold is -18.8%.
The same measure for `COc1ccc(Br)cc1CNc1ccccc1`: -21.6%.
The same measure for `Cc1ccccc1C(=O)Nc1nc(=S)ss1`: 58.6% (active); for `COCCn1cnc2c1c(=O)n(CC#N)c(=O)n2Cc1ccccc1`: -22%.
To `COc1ccc(/C=C/C(=O)NC(=S)NNC(=O)c2cccs2)cc1` belongs -21.3%; to `COc1cc(C2c3c(n[nH]c3C)C(=O)N2c2ccc(C)cc2)ccc1O` (stereo not given), -19.5%.
As to `Oc1c(N=NC(=S)Nc2ccccc2F)c2ccccc2n1Cc1ccc(F)cc1`, the activity change, less the hit threshold was 2.8% (active).
